GCN5L2 inh: GCN5L2 (KAT2A) acetyltransferase inhibition; Q92830; GCN5L2 HAT assay, ThioGlo1 CoA-SH fluorescence; Potency, µM (doses to about 58.9 µM), usual class: inhibitors; hit rate 0.21% among 390,000; AID 504327
Target sequence (Q92830 whole entry, looked up): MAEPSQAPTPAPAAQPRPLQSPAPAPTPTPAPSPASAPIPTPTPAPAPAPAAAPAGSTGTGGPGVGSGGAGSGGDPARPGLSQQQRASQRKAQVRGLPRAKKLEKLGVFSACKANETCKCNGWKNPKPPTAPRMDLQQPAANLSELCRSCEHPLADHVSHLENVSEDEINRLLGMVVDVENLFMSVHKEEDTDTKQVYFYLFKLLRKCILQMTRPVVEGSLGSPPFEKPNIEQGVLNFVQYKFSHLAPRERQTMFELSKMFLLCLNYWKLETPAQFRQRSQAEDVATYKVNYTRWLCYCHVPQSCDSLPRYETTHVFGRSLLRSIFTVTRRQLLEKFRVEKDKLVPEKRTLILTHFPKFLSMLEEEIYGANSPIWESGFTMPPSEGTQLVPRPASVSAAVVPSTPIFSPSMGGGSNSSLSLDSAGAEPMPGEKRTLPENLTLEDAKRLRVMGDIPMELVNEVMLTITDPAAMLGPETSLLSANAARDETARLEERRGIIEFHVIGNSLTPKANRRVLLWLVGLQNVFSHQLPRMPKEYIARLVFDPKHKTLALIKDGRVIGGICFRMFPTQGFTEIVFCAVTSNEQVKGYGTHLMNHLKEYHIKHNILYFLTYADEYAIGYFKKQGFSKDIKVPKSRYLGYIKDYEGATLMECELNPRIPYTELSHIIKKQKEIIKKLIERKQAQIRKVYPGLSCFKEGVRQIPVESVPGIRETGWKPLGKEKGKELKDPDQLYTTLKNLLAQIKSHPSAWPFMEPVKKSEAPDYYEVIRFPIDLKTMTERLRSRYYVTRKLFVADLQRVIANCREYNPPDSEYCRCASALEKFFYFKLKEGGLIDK
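Titration-based screen in which CoA formation is detected via maleimide probe ThioGlo1 (50uM) turning fluorescent on thiol reaction; substrates H3(1-25) 75uM and acetyl-CoA 70uM, GCN5L2 20nM, 20 min incubation at room temperature.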
ERG Ets-DNA blk: ERG Ets/DNA interaction inhibition. P11308. fluorescence polarization, His-ERG Ets domain / labelled DNA. Potency, µM (top dose mostly 76.9 µM), hits mostly inhibitors. hit rate 0.028% among 370,000. AID 624246; active = well fitted inhibition curve with a large enough effect in the polarisation, with a control signal flat; inconclusive = small, poorly fitted or top-dose-only effect, or effect the other way, or a change in a side signal; inactive = no such curve, though single readings can be large or run the other way; the % refers to the polarisation;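 note: polarization taken with two DNA probes labelled with fluorescein and Texas red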
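His-tagged ERG Ets domain (1 uM in the protein solution; 300mM KCl, 50mM Tris-HCl, 1mM EDTA, 1mM DTT, pH 7.5) received compound, then a probe mix of 5 nM fluorescein-DNA and 100nM Texas-615-DNA. Fluorescence polarization was read for both dyes.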
WRN helicase inh-1: blocks human WRN helicase. Q14191. WRN helicase unwinding, fluorescent forked duplex, kinetic. Potency, µM (top dose mostly 114 µM), hits mostly inhibitors. hit rate 0.46% among 360,000. AID 651768; note: nearly all actives have a fitted effect of over 55% in size
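Screening of the MLSMR collection measured strand separation of a quenched forked DNA duplex (100 nM) by 20 nM WRN with 2 mM ATP, all final. Compounds were preincubated with enzyme 15 min at room temperature.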
BLM helicase inh-1: blocks DNA unwinding by human BLM helicase; Potency, µM (top dose mostly 56.1 µM), hits mostly inhibitors; AID 2528; hit rate 0.2% among 350,000; recombinant BLM DNA unwinding, fluorescence dequenching; note: nearly all actives have a fitted effect of over 35% in size
APE1 inh-1: inhibitors of human APE1 endonuclease | P27695 | recombinant APE1, TAMRA/BHQ-2 abasic DNA cleavage fluorescence | Potency, µM (titrated, usually from 65.8 µM), usual class: inhibitors | hit rate 0.35% among 350,000 | AID 2517; note: nearly all actives have a fitted effect of over 55% in size
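Quantitative HTS: incision of a TAMRA/BHQ-2 double-stranded substrate bearing a tetrahydrofuran abasic site by 0.75 nM APE1 raises fluorescence. Substrate 50 nM final, added after 15 min compound preincubation at room temperature; progress as third-minus-first kinetic read difference.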
RECQ1 inh-1: inhibitors of human RECQ1 DNA helicase. P46063. RECQ1 DNA unwinding, red fluorescence kinetic read. Potency, µM (titrated, usually from 57.3 µM), most hits filed as inhibitors. hit rate 0.54% among 240,000; note: nearly all actives have a fitted effect of over 30% in size
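RECQ1T1 50 nM; forked duplex (20 bp + 30-nt ss tails) 200 nM, ATP 2 mM final; pH 8.0, 2 mM MgCl2, 2.5 ug/ml poly(dI-dC); 15 min compound preincubation; discontinuous kinetic read over 2 h at RT.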
APE1 dye cs: DNA dye displacement counter-screen activity; shares compounds with APE1 inh-1; DNA fluorescent dye displacement counterscreen, fluorescence; Potency, µM (highest dose often 28.5 µM), hits mostly inhibitors; hit rate 7% among 480; AID 2564;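 note: loss of thiazole orange fluorescence as the dye is displaced from duplex DNA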
EndoIV counter: blocks E. coli endonuclease IV DNA cleavage | Potency, µM (top dose mostly 27.1 µM), most hits filed as inhibitors | E. coli Endo IV, fluorogenic AP-site DNA cleavage | hit rate 4% among 560 | AID 2565 | shares compounds with APE1 inh-1
APE1 inh-2: APE1 (human) endonuclease inhibition, confirmation | shares compounds with APE1 inh-1 | purified APE1, fluorogenic abasic-site DNA cleavage | hit rate 44% among 750 | Potency, µM (doses to about 57.1 µM), hits mostly inhibitors; note: nearly all actives have a fitted effect of over 30% in size
APE1 FP: displaces DNA from human APE1 in FP assay; AID 2573; hit rate 7% among 480; Potency, µM (doses to about 28.5 µM), actives largely listed as inhibitors; APE1 binding to TAMRA-labelled double-stranded DNA, fluorescence polarization displacement; shares compounds with APE1 inh-1
BLM inh: confirmation of inhibitors of human Bloom syndrome helicase BLM; shares compounds with BLM helicase inh-1; BLM DNA unwinding, fluorescence quenching, biochemical; Potency, µM, actives largely listed as inhibitors; hit rate 40% among 220; AID 2585;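 note: strand separation dequenches TAMRA so unwinding raises red fluorescence; series mostly up to about 69 µM; nearly all actives have a fitted effect of over 45% in size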
RECQ1 conf: confirmation of human RECQ1 helicase inhibitors; Potency, µM (doses to about 229 µM), usual class: inhibitors; RECQ1 helicase DNA unwinding, fluorescence; hit rate 28% among 610; shares compounds with RECQ1 inh-1; note: nearly all actives have a fitted effect of over 45% in size
RECQ1 inh-2: RECQ1 helicase inhibition confirmed, round 2. shares compounds with RECQ1 inh-1. recombinant RECQ1 DNA unwinding, red fluorescence. AID 504841. hit rate 15% among 1,100. Potency, µM (highest dose often 119 µM), hits mostly inhibitors; note: nearly all actives have a fitted effect of over 50% in size
WRN helicase inh-2: WRN helicase inhibition, cherry-pick retest; shares compounds with WRN helicase inh-1; WRN helicase DNA unwinding, fluorescence kinetic; Potency, µM (series often up to 57.1 µM), actives largely listed as inhibitors; hit rate 63% among 610; AID 720497; note: nearly all actives have a fitted effect of over 65% in size
TO DNA binding: binds DNA, flagged in WRN inhibitor counterscreen; shares compounds with WRN helicase inh-1; thiazole orange DNA binding displacement, fluorescence; Potency, µM (series often up to 57.1 µM), usual class: inhibitors; hit rate 10% among 610;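 note: drop in dye fluorescence marks compound binding to DNA; nearly all actives have a fitted effect of over 60% in size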
BLM helicase inh-2: BLM helicase inhibition, WRN selectivity check; shares compounds with WRN helicase inh-1; Potency, µM (titrated, usually from 57.1 µM), actives largely listed as inhibitors; Recombinant BLM helicase DNA unwinding, red fluorescence; AID 720503; hit rate 60% among 610; note: nearly all actives have a fitted effect of over 60% in size
Numbers stand for hits; 0 = inactive; ? = inconclusive; - = no result shown; [ ] = dose if it differs, or a comment. Rows were chosen to be rich in hits. Some 0.88% of all compounds tested hit in one or more screens of this group. Unless noted, calls come from the whole dose curve; as a rule, active = well fitted curve in the direction sought with a large enough effect; inconclusive = small, poorly fitted or top-dose-only effect, or another doubt; inactive = no such curve, though single readings can be large; an effect the other way counts as inactive or inconclusive.

SMILES	GCN5L2 inh	ERG Ets-DNA blk	WRN helicase inh-1	BLM helicase inh-1	APE1 inh-1	RECQ1 inh-1	APE1 dye cs	EndoIV counter	APE1 inh-2	APE1 FP	others
O=C1c2ccccc2C(=O)C1C(=O)C(c1ccccc1)c1ccccc1	0	-	-	0	-	-	-	-	-	-
C(=C\c1ccccc1)/CN1CCN(CCOC(c2ccccc2)c2ccccc2)CC1	0	-	-	-	0	0	-	-	-	-
N#C/C(=C\c1ccc(O)c(O)c1)C(=O)NCCCNC(=O)/C(C#N)=C/c1ccc(O)c(O)c1	0	-	-	-	0.631µM	0.447µM	-	-	-	-	BLM inh=27.1µM;RECQ1 conf=0.513µM
CCCOCCN(C(=O)CCl)c1c(CC)cccc1CC	0	-	-	0	0	0	-	-	-	-
NC(=O)c1ccc(N=Cc2c(O)n(Cc3ccco3)c(=O)[nH]c2=O)cc1	0	0	50.1µM	?	31.6µM	?	?	0	39.8µM	0	RECQ1 inh-2=?
CC(C)CCNC(=O)c1c(N)n(Cc2ccc3c(c2)OCO3)c2nc3ccccc3nc12	0	0	0	0	0	?	-	-	-	-	RECQ1 inh-2=0
CN1C(=O)/C(=C/C=C/c2ccco2)C(=O)NC1=S	?	0	35.5µM	0	25.1µM	?	0	0	14.1µM	0	WRN helicase inh-2=15.2µM;TO DNA binding=0;BLM helicase inh-2=8.57µM
CC(C)CNC(=O)c1c(N)n(Cc2ccc3c(c2)OCO3)c2nc3ccccc3nc12	0	0	0	10µM	0	0	-	-	-	-	BLM inh=0
C=CC=O	-	-	-	-	0	0	-	-	-	-
C=C(Cl)CCl	-	-	-	-	0	0	-	-	-	-
CN1C(=O)C(=Cc2ccc(Sc3ccccc3)o2)C(=O)N(C)C1=O	0	?	?	0	0	0	-	-	-	-
O=c1[nH]c(=O)n(Cc2ccco2)c(O)c1/C=N/N1CCCCCC1	0	0	0	0	0	0	-	-	-	-
Cn1cccc1/C=C1\C(=O)NC(=O)N(Cc2ccco2)C1=O	0	0	39.8µM	0	14.1µM	?	0	0	4.47µM	0	WRN helicase inh-2=19.2µM;TO DNA binding=0;BLM helicase inh-2=8.57µM
C[n+]1c2cc(N)ccc2cc2ccc(N)cc21	?	35.5µM	17.8µM	0	-	0	-	0	6.31µM	0	WRN helicase inh-2=10.8µM;BLM helicase inh-2=12.1µM
O=C1NC(=O)N(Cc2ccco2)C(=O)/C1=C/C=C/c1ccco1	?	0	20µM	0	2.82µM	10µM	0	0	5.01µM	?	WRN helicase inh-2=10.8µM;TO DNA binding=0;BLM helicase inh-2=6.07µM
C[C@]12CC[C@@H]3c4ccc(OC(=O)N(CCCl)CCCl)cc4CC[C@H]3[C@@H]1CC[C@@H]2O	12.6µM	-	-	14.1µM	-	-	-	-	-	-	BLM inh=30.4µM;RECQ1 conf=?
O=c1[nH]c(=S)n(Cc2ccco2)c(O)c1C=NCc1cccs1	0[0.501 µM]	0	?	0	?	?	0	0	0	0	RECQ1 inh-2=0
CCCCC(=O)Cl	-	-	-	-	0	0	-	-	-	-
O=C1NC(=O)N(Cc2ccc(F)cc2)C(=O)/C1=C\c1ccoc1	?	?	31.6µM	0	28.2µM	25.1µM	0	0	15.8µM	0	WRN helicase inh-2=5.41µM;TO DNA binding=0;BLM helicase inh-2=3.04µM
CCCSC(=O)Cl	-	-	-	-	0	0	-	-	-	-
Cc1ccc(/C=C2/C(=O)NC(=O)N(Cc3ccc(F)cc3)C2=O)o1	0	-	-	0	0	0	-	-	-	-

Source: PubChem
